Compound activity deposited in PubChem by National Center for Advancing Translational Sciences (NCATS).
AmpC inh no detg: blocks E. coli AmpC beta-lactamase in detergent-free assay; AmpC nitrocefin hydrolysis, absorbance 480 nm, 0.0001% Triton; hit rate 0.52% among 330,000; Potency, µM (doses to about 57.1 µM), usual class: inhibitors; P00811; AID 485341; further: nearly all actives have a fitted effect of over 20% in size
Target sequence (P00811 whole entry, looked up): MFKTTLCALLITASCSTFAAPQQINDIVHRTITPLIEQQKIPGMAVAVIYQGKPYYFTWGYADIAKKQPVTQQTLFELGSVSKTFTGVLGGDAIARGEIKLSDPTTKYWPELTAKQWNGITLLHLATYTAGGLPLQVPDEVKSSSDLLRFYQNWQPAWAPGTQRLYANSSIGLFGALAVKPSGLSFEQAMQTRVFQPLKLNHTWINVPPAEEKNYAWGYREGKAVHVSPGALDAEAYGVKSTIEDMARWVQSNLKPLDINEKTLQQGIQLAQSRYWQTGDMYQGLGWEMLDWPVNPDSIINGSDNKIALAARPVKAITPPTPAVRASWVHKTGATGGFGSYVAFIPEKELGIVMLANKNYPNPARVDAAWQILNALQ
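20 mM phosphate pH 7.0 + 0.01% (detergent screen) or 0.0001% Triton X-100; 5.3 nM AmpC reagent; cpd preinc 15 min RT; nitrocefin (800 uM stock) to start; A480 q20 s × 4 min; Activity was normalised to no-enzyme and no-compound control wells.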
Sm TGR inh: S. mansoni TGR enzyme inhibition; Q962Y6; purified TGR, DTNB reduction, TNB absorbance 405 nm; Potency, µM (doses to about 114 µM), most hits filed as inhibitors; hit rate 3% among 360,000; AID 485364; further: nearly all actives have a fitted effect of over 60% in size
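First, TGR (20 nM dispensed) and NADPH were mixed with compound. Second, a 15 min room-temperature incubation followed. Third, further NADPH and then DTNB were added to start the reaction. Finally, TNB absorbance was monitored kinetically.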
AmpC inh detg: inhibitors of E. coli AmpC beta-lactamase with detergent | P00811 | AmpC hydrolysis of nitrocefin, absorbance 480 nm, 0.01% Triton | Potency, µM (titrated, usually from 114 µM), hits mostly inhibitors | hit rate 0.041% among 370,000 | AID 485294; further: nearly all actives have a fitted effect of over 25% in size
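20 mM phosphate pH 7.0 + 0.01% (detergent screen) or 0.0001% Triton X-100; 5.3 nM AmpC reagent; cpd preinc 15 min RT; nitrocefin (800 uM stock) to start; A480 q20 s × 4 min; Activity was normalised to no-enzyme and no-compound control wells.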
RE007 growth inh: less growth of the S. pombe RE007 Vpr strain | S. pombe RE007 Vpr strain, BacTiter-Glo ATP luminescence, 24 h | AID 651644 | hit rate 0.21% among 360,000 | Potency, µM (doses to about 92.2 µM), most hits filed as inhibitors; active means well fitted falling curve with a large enough effect; inconclusive means small, poorly fitted or top-dose-only effect; inactive means no such curve, though single readings can be large or run the other way; further: nearly all actives have a fitted effect of over 50% in size
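Fission yeast RE007 carrying one integrated HIV-1 vpr copy, seeded at OD 0.01 in PMG+AL medium with 23 nL pinned compound. Grown 24 h at 30 degrees; viability read by BacTiter-Glo luminescence after 5 min.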
SARS PLP yeast: inhibitors of SARS-CoV papain-like protease in yeast | Potency, µM (series often up to 32.9 µM), most hits filed as activators | S. cerevisiae expressing SARS-CoV PLpro, growth rescue | hit rate 0.19% among 330,000; calls by dose curve; further: nearly all actives have a fitted effect of over 55% in size
TbPYK inhibitor: inhibitors of Trypanosoma brucei pyruvate kinase | Q57TT1 | TbPYK enzyme, Kinase-Glo Plus ATP luminescence, 45 min | Potency, µM (highest dose often 76.8 µM), hits mostly inhibitors | hit rate 0.12% among 410,000 | AID 624173; further: nearly all actives have a fitted effect of over 50% in size
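Luminescence from Kinase-Glo Plus, added after a 45-minute room-temperature reaction, served as the end-point read-out. The enzyme and substrate were preincubated with compound before ADP (130 uM final) initiated turnover. Concentration-effect curves came from normalized qHTS data.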
Each line names hits and unclear results; the compound was inactive in the other large screens. Compounds with a hit are over-represented: about 3.3% of the library has one in this group of screens. Unless noted, the call rests on the fitted dose curve; in most records, active means well fitted curve in the direction sought with a large enough effect; inconclusive means small, poorly fitted or top-dose-only effect, or another doubt; inactive means no such curve, though single readings can be large; an effect the other way counts as inactive or inconclusive.

O=C(CCl)NC1CCCc2ccccc21 (stereo not drawn)	Sm TGR inh 25.1µM
O=C(Nc1nc(-c2ccco2)c(-c2ccco2)s1)C1CC(=O)N(c2ccc3c(c2)OCCO3)C1 (stereo not drawn)	Sm TGR inh 11µM, TbPYK inhibitor inconclusive
C/C(=N\NC(=O)c1cc2ccccc2cc1O)c1ccc(C)o1	AmpC inh no detg 7.9µM
CCC(CC)C(=O)N1c2ccccc2C(C)(c2ccccc2)CC1(C)C (stereo not drawn)	none (no result: AmpC inh no detg, RE007 growth inh, SARS PLP yeast)
O=C(NC1CCCCC1)c1cc2ccccc2cc1O	AmpC inh no detg 20µM, RE007 growth inh inconclusive
O=C(CSc1n[nH]c(-c2ccncc2)n1)c1ccccc1	AmpC inh no detg 0.4µM
O=C(NCc1ccco1)C1c2ccccc2Oc2ccccc21	Sm TGR inh 39.8µM
CCOC(=O)N1CCC(c2cc(=O)n3[nH]c(C)c(-c4ccc(F)cc4)c3n2)CC1	AmpC inh no detg 25.1µM, AmpC inh detg inconclusive
Cc1ccc(NC2Sc3ccccc3NC2=O)cc1 (stereo not drawn)	TbPYK inhibitor 14.1µM
CCN(C(=O)c1cn(-c2ccc(OC)cc2)c(=O)c2ccccc12)c1cccc(Cl)c1	none (no result: AmpC inh no detg, RE007 growth inh, SARS PLP yeast)
COc1cccc(-c2nn(C)c3sc(C(=O)NCCc4cccc(C)c4)cc23)c1	none (no result: AmpC inh no detg, RE007 growth inh, SARS PLP yeast)
CC(C)n1c(CCC(=O)O)ccc1-c1ccccc1	Sm TGR inh 18µM, AmpC inh detg inconclusive
O=S(=O)(Nc1ccc2nc(-c3ccc(Br)o3)[nH]c2c1)c1ccccc1	AmpC inh no detg 25µM, Sm TGR inh 28µM (no result: RE007 growth inh, TbPYK inhibitor)
Cc1ccc(NC(=O)CN2C(=O)C(c3ccccc3)=NC2(C)C)cc1C	none (no result: AmpC inh no detg, RE007 growth inh, SARS PLP yeast)
O=C(CCC1COc2ccccc2O1)NCc1ccco1 (stereo not drawn)	Sm TGR inh 39.8µM
COc1cc(/C=C2\C(=O)N(c3ccccc3)N=C2C)ccc1Oc1ccc([N+](=O)[O-])cc1[N+](=O)[O-]	Sm TGR inh 14.1µM (no result: RE007 growth inh)
O=C(NC(=S)NC1CCCCC1)c1ccccc1	Sm TGR inh 1µM
CCC(C)NC(=O)/C(=C/c1ccco1)c1ccccc1 (stereo not drawn)	Sm TGR inh 10µM
Clc1cccc(C2Nc3cccc4cccc(c34)N2)c1	Sm TGR inh 3.2µM
O=C(Nc1nc(-c2ccco2)c(-c2ccco2)s1)C1CCC1	AmpC inh no detg 32µM, Sm TGR inh inconclusive, AmpC inh detg inconclusive
COc1cc(/C=C/CN2CCC(CO)(CC3CCCCO3)CC2)ccc1O (stereo not drawn)	Sm TGR inh 13µM
CCOC(=O)c1c(NC(N)=O)sc(C)c1C	none
CCc1nnc2c(Nc3cccc(F)c3)nc3ccc(C(=O)c4ccccc4)cc3n12	none (no result: AmpC inh no detg, RE007 growth inh, SARS PLP yeast)
O=C(OCC(=O)N1CCN(c2ccccc2)CC1)c1cnc(Cl)c(Cl)c1	none (no result: RE007 growth inh, TbPYK inhibitor)
O=C(NCc1ccccc1)C1Cc2ccccc2CN1C(=O)c1ccco1 (stereo not drawn)	Sm TGR inh 35.5µM
Cc1cc(NC(=O)c2ccc(F)cc2)no1	none
COc1ccc(OC)c(C2=NOC(C(=O)NCc3ccco3)C2)c1 (stereo not drawn)	Sm TGR inh 35.5µM, AmpC inh detg inconclusive
COc1ccc(OCCC(=O)Nc2cc(C)on2)cc1	Sm TGR inh 40µM
Cc1ccc(CNC(=O)C2CC3Cn4c(nc5cc(Cl)c(Cl)cc54)C3N2C)o1 (stereo not drawn)	Sm TGR inh 45µM
O=C(CSc1n[nH]c(-c2ccncc2)n1)c1cccc([N+](=O)[O-])c1	none
O=C(CS(=O)(=O)c1cccc2nsnc12)NCc1ccccc1	none (no result: AmpC inh no detg, RE007 growth inh, SARS PLP yeast)
O=C(COC(=O)C1=COCCO1)Nc1ncc(Cl)cc1Cl	AmpC inh detg inconclusive
Cc1ccc(C)c(N2CCN(C(=O)c3ccc(CS(=O)(=O)c4ccccc4C)o3)CC2)c1	Sm TGR inh 25µM, AmpC inh detg inconclusive
Cc1cccc(CNC(=O)C2CCN(S(=O)(=O)c3cccc4nonc34)CC2)c1	none (no result: AmpC inh no detg, RE007 growth inh, SARS PLP yeast)
CCCCn1c(=O)c2oc3ccccc3c2n(CC(=O)Nc2ccc(CC)cc2)c1=O	none (no result: AmpC inh no detg, RE007 growth inh, SARS PLP yeast)
Cc1cccc(N(CC(=O)Nc2cccc(Cl)c2C)S(C)(=O)=O)c1C	none (no result: AmpC inh no detg, RE007 growth inh, SARS PLP yeast)
CCOC(=O)C(NC(=O)c1ccccc1Cl)(Nc1sc2c(c1C(N)=O)CCC2)C(F)(F)F (stereo not drawn)	Sm TGR inh 39.8µM, AmpC inh detg inconclusive
O=C(Cc1cccs1)N/N=C/c1ccccc1	none
CSCC[C@H](NC(=O)c1cc([N+](=O)[O-])ccc1Cl)c1nc2ccccc2[nH]1	AmpC inh detg inconclusive
O=[N+]([O-])c1ccc(NC(=S)NCc2ccncc2)cc1	none
CCN1C(=O)/C(=C/c2ccc(N3CCCC3)cc2)NC1=S	AmpC inh no detg 28.2µM
O=[N+]([O-])c1cc(-c2ncccn2)c([N+](=O)[O-])s1	Sm TGR inh 0.316µM, RE007 growth inh inconclusive
CCOc1ccc(N2C(=O)CC(N3CCN(c4ccccc4F)CC3)C2=O)cc1 (stereo not drawn)	none
COc1ccccc1N1CCN(C2CC(=O)N(c3ccc(F)cc3)C2=O)CC1 (stereo not drawn)	Sm TGR inh inconclusive
COCCNc1oc(/C=C/c2ccccc2OC)nc1S(=O)(=O)c1ccccc1	Sm TGR inh 13µM
O=C1C(Cl)=C(N2CCCCC2)C(=O)C(Cl)=C1c1cnc(N2CCCCC2)s1	Sm TGR inh 0.25µM, TbPYK inhibitor inconclusive
COc1ccc2c(c1)c(=O)c(C(=O)c1ccccc1)cn2CC(=O)Nc1ccc2c(c1)OCO2	none (no result: AmpC inh no detg, RE007 growth inh, SARS PLP yeast)
COc1ccccc1N1CCN(C2CC(=O)N(c3ccccc3)C2=O)CC1 (stereo not drawn)	Sm TGR inh inconclusive, RE007 growth inh inconclusive
O=C1CCCC(=NNC(=O)c2cc3ccccc3cc2O)C1	AmpC inh no detg 32µM (no result: Sm TGR inh, AmpC inh detg)
O=c1[nH]c2ccc(N=Cc3c(O)ccc4cc(Br)ccc34)cc2[nH]1	Sm TGR inh 32µM
O=C(/C=C/c1ccco1)N1CCN(S(=O)(=O)/C=C/c2ccccc2)CC1	Sm TGR inh 12.6µM
Cc1ccc(CN(C)C(=O)c2cc(Br)c(Br)s2)o1	Sm TGR inh 50.1µM, RE007 growth inh inconclusive
CCc1ccc2oc(-c3cccc(NC(=O)c4ccc(-c5cccc([N+](=O)[O-])c5)o4)c3)nc2c1	Sm TGR inh inconclusive (no result: AmpC inh no detg, RE007 growth inh, SARS PLP yeast)
Cc1ccc(S(=O)(=O)CCC(=O)Nc2ccc(OC(F)(F)F)cc2)cc1	none (no result: AmpC inh no detg, RE007 growth inh, SARS PLP yeast)
